In the library only some 21% were active in any assay of this set; here they are far more common.
Cycloheximide cs – counter-screen hit for Shiga toxin inhibitors, cycloheximide | 300,000 compounds, 12% hits | cell reporter, cycloheximide protein synthesis inhibition counterscreen | max response, % | AID 2314; in the data active means max response mostly above about 13%, no sharp cut-off; inactive means mostly below about 14%; further: read at 38.3 µM for the half of the compounds with a filed dose; 0% is about no effect
HCMV antiviral – blocks human cytomegalovirus replication. HFF cells, HCMV-luciferase reporter, 72 h; hits give low values. activity change, negative = inhibition, % at 57.5 µM. 410,000 compounds, 4.5% hits; in the data active means activity change below about -60%; inconclusive means no clear call, values can overlap the other calls; inactive means above about -39%; further: on the % scale 0 is the no-effect control and ±100 the full control effect
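Two-dose cell screen: HFF monolayers treated with compounds and infected with luciferase-expressing HCMV at 1 PFU/cell, 72 h at 37C, then lysed for luciferase measurement.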
Pf growth 48h – P. falciparum growth inhibition at 48 hours (one generation). P. falciparum luciferase growth in erythrocytes, 48 h. Potency, µM (doses to about 28.7 µM), inactives show at the highest dose activity change, negative = inhibition, most hits filed as inhibitors. 310,000 compounds, 5.9% hits. AID 504832; further: potency means the concentration at half of the fitted maximal effect; on the % scale 0 is the no-effect control and ±100 the full control effect
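Growth was read as firefly luciferase luminescence after a 48 h, 37 C, 5% CO2 exposure of compounds to reporter-bearing P. falciparum cultures (0.1% parasitemia, 2% hematocrit final) in Albumax-supplemented RPMI 1640.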
Shiga toxin inh – Shiga toxin inhibition. Vero cells, Shiga toxin protein synthesis inhibition reporter. inhibition, % at 38.7 µM. 290,000 compounds, 9.2% hits. AID 2315; in the data active means inhibition mostly above about 28%, no sharp cut-off; inactive means mostly below about 43%; further: 0% is about no effect
HCV inhibitor – inhibitors of hepatitis C virus infection | 340,000 compounds, 3.4% hits | Huh7.5.1 HCVcc-Cre infection, luciferase reporter, 44 h | Potency, µM (doses to about 41.8 µM), inactives show at the top dose activity change, negative = inhibition, actives largely listed as inhibitors; further: potency means the concentration at half of the fitted maximal effect; on the % scale 0 is the no-effect control and ±100 the full control effect
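HCVcc-Cre virus at an moi near 0.5 was added right after compound to cells cultured 4 h from seeding (1,000 cells/well). Luciferase activity was determined 44 h later, 15 min after substrate addition at RT.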
Pf growth 96h – P. falciparum growth inhibition at 96 hour, primary screen for plastid delayed-death inhibitors. P. falciparum luciferase reporter growth, 96 h. Potency, µM (highest dose often 28.7 µM), for inactives: top-dose activity change, negative = inhibition, actives largely listed as inhibitors. 320,000 compounds, 6.9% hits. AID 504834; further: potency means the concentration at half of the fitted maximal effect; on the % scale 0 is the no-effect control and ±100 the full control effect
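Erythrocytes infected with luciferase-expressing P. falciparum were dispensed at 2% hematocrit and 0.05% parasitemia (final), then incubated with compounds 96 hours at 37 C in 5% CO2. Luminescence after detection reagent addition reported growth.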
Starred values were filed as active, the others as inactive. Unless noted, the call rests on the fitted dose curve; in most records, active means well fitted inhibition curve with a large enough effect; inconclusive means small, poorly fitted or top-dose-only effect, or another doubt; inactive means no such curve, though single readings can be large or run the other way.

Screening CCOC(=O)C1CCCN(CCC(=O)Nc2cccc(Cl)c2C)C1 (stereo not drawn) returned Cycloheximide cs -1, HCMV antiviral 41, Pf growth 48h 40%, Shiga toxin inh -6, HCV inhibitor 1% and Pf growth 96h 26%.
Cc1ccc(-n2c(SCC(=O)Nc3cc(C)on3)nc3c([nH]c4ccccc43)c2=O)cc1 was read as Cycloheximide cs -1, HCMV antiviral -70*, Pf growth 48h inconclusive, Shiga toxin inh 20, HCV inhibitor inconclusive and Pf growth 96h inconclusive.
`COc1ccc2c3c(n(C)c2c1)[C@H](CO)N(C(=O)c1cccc(F)c1)CC31CN(C(=O)c2cccc(F)c2)C1` gave HCMV antiviral 26.
For COc1ccc(-n2cc([N+](=O)[O-])c(=O)c3ccc(Cl)cc32)cc1 the results were HCMV antiviral -12 and HCV inhibitor 6%.
COc1cccc(/C=N/NC(=S)NC2CC3CC2C2C=CCC32)c1O (stereo not drawn) was read as Cycloheximide cs 35*, HCMV antiviral -33, Pf growth 48h 2.3µM*, Shiga toxin inh 87*, HCV inhibitor 5% and Pf growth 96h 1.3µM*.
`Cc1ccc(Nc2ncccc2C(N)=O)cc1[N+](=O)[O-]` gave Cycloheximide cs 39*, HCMV antiviral 67, Pf growth 48h 289%, Shiga toxin inh 50*, HCV inhibitor inconclusive and Pf growth 96h 288%.
For O=c1c2ccccc2nc2ccccn12 the results were Cycloheximide cs 42*, HCMV antiviral 12, Pf growth 48h 176%, Shiga toxin inh 70*, HCV inhibitor 7% and Pf growth 96h 22%.
Screening CCOc1cc(C=O)ccc1OS(=O)(=O)c1ccc(NC(C)=O)cc1 returned Cycloheximide cs -1, HCMV antiviral 27, Pf growth 48h 6%, Shiga toxin inh -8, HCV inhibitor 0% and Pf growth 96h inconclusive.
For CC(SCC(=O)Nc1ccccc1)c1nc2ccccc2c(=O)[nH]1 (stereo not drawn) the results were Cycloheximide cs 9, HCMV antiviral 39, Pf growth 48h -26%, Shiga toxin inh 10, HCV inhibitor 19% and Pf growth 96h inconclusive.
For CCCn1c(C(C)Nc2nc(-c3ccc(C)cc3)cs2)nc2ccccc21 (stereo not drawn) the results were Cycloheximide cs 3, HCMV antiviral 4, Pf growth 48h inconclusive, Shiga toxin inh 23, HCV inhibitor inconclusive and Pf growth 96h 9.3µM*.
For COc1ccccc1CN1CCCC(N2CCN(c3ccccc3OC)CC2)C1 (stereo not drawn) the results were Cycloheximide cs -3, HCMV antiviral 59, Pf growth 48h -7%, Shiga toxin inh -5, HCV inhibitor -3% and Pf growth 96h 4.7µM*.
Screening CC(C)c1ccc(S(=O)(=O)N2CCN(C(=O)CCNC(=O)Nc3ccccc3)CC2)cc1 returned HCMV antiviral -13, Pf growth 48h 12µM*, HCV inhibitor -5% and Pf growth 96h inconclusive.
CCCNC(=O)C1(C)CCN(C(=O)COc2ccc(Cl)cc2Cl)C1 (stereo not drawn) was read as HCMV antiviral -25.
`N#Cc1ccccc1COc1ccc(/C=C/C(=O)O)cc1` gave Cycloheximide cs -4, HCMV antiviral -71*, Pf growth 48h -6%, Shiga toxin inh 13, HCV inhibitor 13% and Pf growth 96h 4%.
C=CCn1cccc(C(=O)Nc2ccc(SC)cc2)c1=O was read as Cycloheximide cs 53*, Pf growth 48h 26%, Shiga toxin inh 93*, HCV inhibitor inconclusive and Pf growth 96h 43%.
Screening Cc1ccc(S(=O)(=O)n2ccc3c(OCCOCCSCC(NC(=O)OC(C)(C)C)C(=O)O)cccc32)cc1 (stereo not drawn) returned Cycloheximide cs -2, HCMV antiviral -2, Pf growth 48h inconclusive, Shiga toxin inh 3, HCV inhibitor -26% and Pf growth 96h 9.3µM*.
